Values without a mark were called inactive.
The compounds below were run on HCC1569 (assay: H1.0 immunofluorescence intensity relative to DMSO (% of DMSO); higher = stronger H1.0 induction, active = 140 or more). Conditions: concentration: 10 µM; 24 h.
Outline: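 Cell number or H1.0 nuclear intensity appears as percent of the plate control, based on the median of replicates. Measurements came from HCC1569 and TDF cells exposed in triplicate to compounds at 10 µM for 24 h at 37 °C, then imaged in six fields per well at ×10. Positional effects were smoothed out of HCC1569 values.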
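Note: TDF is a line of transformed human dermal fibroblasts of mesenchymal origin.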

SMILES	H1.0 immunofluorescence intensity
CC(N)Cc1c[nH]c2ccc(OCc3cccs3)cc12.Cl (centres undefined)	92.8
CC1CC(C)C(=O)C(C(O)CC2CC(=O)NC(=O)C2)C1 (centres undefined) [Cycloheximide]	139
CN1C(=O)CCS(=O)(=O)C1c1ccc(Cl)cc1 (centres undefined) [Chlormezanone]	95.3
CCCCCCC(=O)CCCCCCC=CCC(O)C(O)C(N)(CO)C(=O)O (centres undefined) [Myriocin]	87.9
C[N+]1(C)C2CCC1CC(OC(=O)c1c[nH]c3ccccc13)C2.[I-] (centres undefined) [3-Tropanylindole-3-carboxylate methiodide]	114
CC(C)C1(NC(=O)C2CC3c4cccc5[nH]cc(c45)CC3N(C)C2)OC2(O)C3CCCN3C(=O)C(Cc3ccccc3)N2C1=O.CS(=O)(=O)O (centres undefined) [Dihydroergocristine mesylate]	88.3
Cl.c1ccc2c(c1)OCC(C1=NCCN1)O2 (centres undefined) [Idazoxan hydrochloride]	99
CCCCCCC(C)(C)c1ccc(C2CC(O)CCC2CCCO)c(O)c1 (centres undefined)	93
c1ccc2c(c1)[nH]c1cnccc12 [Norharmane]	92
CC1=C(O)C(=O)C=C2C1=CC=C1C2(C)CCC2(C)C3CC(C)(C(=O)O)CCC3(C)CCC12C (centres undefined) [Celastrol]	114
CC1=NN=C(c2ccc(N)cc2)c2cc3c(cc2C1)OCO3.Cl	104
Cc1ccc(S(=O)(=O)NC(CCCCN)C(=O)CCl)cc1.Cl [Na-p-Tosyl-L-lysine chloromethyl ketone hydrochloride]	101
NC1(C(=O)O)CCC(C(=O)O)C1 (mixture of isomers)	95.1
Cc1[nH]c2ccc(O)cc2c1CCN.O=C(O)C=CC(=O)O [2-Methyl-5-hydroxytryptamine maleate]	85.2
COC1C(O)C(C)OC(OC2CCC3(C=O)C(CCC4C3CCC3(C)C(C5=CC(=O)OC5)CCC43O)C2)C1O (centres undefined) [Peruvoside]	106
CCCN(CCC)C1CCc2c(F)ccc(O)c2C1.Cl (stereo not drawn) [S(-)-UH-301 hydrochloride]	96.3
CN1[C@@H]2CC[C@H]1C[C@@H](OC(=O)[C@H](CO)c1ccccc1)C2 [L-Hyoscyamine]	96.2
COCC1OC(=O)c2coc3c2C1(C)C1=C(C3=O)C2CCC(=O)C2(C)CC1OC(C)=O (centres undefined) [Wortmannin]	140
CS(=O)(=O)O.Cc1c(C(=O)c2cccc3ccccc23)c2cccc3c2n1C(CN1CCOCC1)CO3 (stereo not drawn) [( R)-(+)-WIN 55,212-2 mesylate]	209 (active)
CN(C)C(=O)Oc1cccc([N+](C)(C)C)c1.[Br-] [Neostigmine bromide]	89.4

SMILES	H1.0 immunofluorescence intensity
NCCc1c[nH]c2ccc(C(N)=O)cc12.O=C(O)C=CC(=O)O [5-Carboxamidotryptamine maleate]	87.6
CN1CC(CNC(=O)OCc2ccccc2)CC2c3cccc4c3c(cn4C)CC21 (centres undefined) [Metergoline]	120
CC(C)c1cc2c(c(O)c1O)C1(C(=O)O)CCCC(C)(C)C1CC2 (centres undefined) [Carnosic acid]	103
CC(=O)C1CCC2C3CCC4CC(O)CCC4(C)C3CCC12C (stereo not drawn) [5alpha-Pregnan-3alpha-ol-20-one]	102
CC1=C(O)C(=O)C2OC2C1=O (single isomer, unassigned; (-))	117
CC12C(=O)OC(=O)C1(C)C1CCC2O1 (centres undefined) [Cantharidin]	187 (active)
CCCCCC=CCC=CCC=CC=CC(CCCC(=O)O)OO (centres undefined)	106
CCCN(CCC)C(=O)Cc1c(-c2ccc(Cl)cc2)nc2ccc(Cl)cn12	115
NC(CCCCCP(=O)(O)O)C(=O)O (stereo not drawn) [D(-)-2-Amino-7-phosphonoheptanoic acid]	99.2
Cl.Cl.Clc1cccc(N2CCNCC2)c1 [1-(3-Chlorophenyl)piperazine dihydrochloride]	100
CNC1CC(c2ccc(Cl)c(Cl)c2)c2ccccc21.Cl (centres undefined) [Indatraline hydrochloride]	133
COc1ccc2c(c1)C13CCCCC1C(C2)NCC3.Cl (centres undefined) [3-Methoxy-morphanin hydrochloride]	99.5
Cl.NCC#Cc1ccccc1 [3-Phenylpropargylamine hydrochloride]	102
NNC(=O)c1ccc(O)cc1 [4-Hydroxybenzhydrazide]	95.1
CCCN1CC(CSC)CC2c3cccc4[nH]cc(c34)CC21.CS(=O)(=O)O (centres undefined) [Pergolide methanesulfonate]	94.4
Cc1cc(C(=O)CN2CCCC2)c(C)n1-c1ccc(F)cc1	94.1
CN1CCc2cccc(Cl)c2CC1.Cl	86.7
Cc1o[nH]c(=O)c1CC(N)C(=O)O (racemic)	87.9
NC(CP(=O)(O)O)C(=O)O (racemic)	91.4

Source: the supplement of paper PMC7156485
